# Experimental data as given in PMC7862700, “An all-to-all approach to the identification of sequence-specific readers for epigenetic DNA modifications on cytosine”.
# Legend:
# Assay in all cases: DAPPL (digital affinity profiling via proximity ligation, sequencing); 10 mM Tris-HCl pH 7.5, 50 mM NaCl, 1 mM DTT, 4% glycerol, room temperature, 30 min; GST-TFs on glutathione beads, 16-mer random dsDNA library, 0.1% formaldehyde crosslink after washing; high values mean tight binding
# Settings in all cases: protein: recombinant; tags: N-terminal GST; dsDNA, one strand shown
# ELK1 = molecular target: T1, ELK1 (Homo sapiens, UniProt P19419 1-428)
# T1 sequence: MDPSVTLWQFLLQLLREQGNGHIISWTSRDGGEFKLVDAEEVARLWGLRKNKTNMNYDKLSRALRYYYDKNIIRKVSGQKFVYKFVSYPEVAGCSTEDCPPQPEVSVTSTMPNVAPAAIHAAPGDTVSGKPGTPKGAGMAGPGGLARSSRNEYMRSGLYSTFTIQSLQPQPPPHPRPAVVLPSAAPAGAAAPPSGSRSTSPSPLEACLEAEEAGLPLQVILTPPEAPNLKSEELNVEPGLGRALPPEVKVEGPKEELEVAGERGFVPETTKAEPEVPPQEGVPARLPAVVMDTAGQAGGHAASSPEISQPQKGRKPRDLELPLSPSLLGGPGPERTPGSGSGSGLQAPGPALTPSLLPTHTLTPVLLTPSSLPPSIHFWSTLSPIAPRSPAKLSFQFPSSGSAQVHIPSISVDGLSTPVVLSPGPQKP
# Summary of the method: (§1)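 GST fusions of human transcription factors were expressed in yeast and captured with glutathione beads. Once given DNA barcodes and pooled alongside a tag-only sample, they were incubated for 30 min at room temperature with 200 nmole of a random double-stranded 16-mer DNA library in Tris/NaCl/DTT/glycerol buffer, then washed, crosslinked (0.1% formaldehyde), proximity-ligated, PCR-amplified and sequenced on an Illumina NextSeq500. The binding signal of each hexamer is its read frequency for a factor divided by its frequency for the tag-only sample.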
# GABPA = molecular target: T2, GABPA (Homo sapiens, UniProt Q06546 1-454)
# T2 sequence: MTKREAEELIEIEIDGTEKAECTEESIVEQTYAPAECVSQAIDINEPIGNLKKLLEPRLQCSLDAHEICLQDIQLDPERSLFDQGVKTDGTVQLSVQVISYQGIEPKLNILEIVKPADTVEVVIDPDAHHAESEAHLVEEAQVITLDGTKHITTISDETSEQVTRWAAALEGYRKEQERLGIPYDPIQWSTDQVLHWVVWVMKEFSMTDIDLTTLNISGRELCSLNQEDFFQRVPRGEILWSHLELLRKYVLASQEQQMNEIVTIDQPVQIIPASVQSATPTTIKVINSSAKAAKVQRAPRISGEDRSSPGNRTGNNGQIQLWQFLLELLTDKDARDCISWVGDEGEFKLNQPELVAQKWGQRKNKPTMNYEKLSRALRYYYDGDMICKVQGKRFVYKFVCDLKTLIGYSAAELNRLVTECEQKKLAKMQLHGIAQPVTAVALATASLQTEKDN
# Summary of the method: as §1
# ELF1 = ELF1 (Homo sapiens, UniProt P32519 1-619)
# Summary of the method: as §1
# EHF = molecular target: T3, EHF (Homo sapiens, UniProt Q9NZC4 1-300)
# T3 sequence: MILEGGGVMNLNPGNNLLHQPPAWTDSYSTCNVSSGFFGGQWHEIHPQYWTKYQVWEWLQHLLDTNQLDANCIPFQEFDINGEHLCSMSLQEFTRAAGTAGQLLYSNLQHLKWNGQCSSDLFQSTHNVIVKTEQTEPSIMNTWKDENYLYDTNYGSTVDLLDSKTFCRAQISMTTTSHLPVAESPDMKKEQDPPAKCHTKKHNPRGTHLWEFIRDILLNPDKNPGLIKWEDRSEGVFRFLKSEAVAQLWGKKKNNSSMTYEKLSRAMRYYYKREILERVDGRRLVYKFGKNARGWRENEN
# Summary of the method: as §1
# SPIB = SPIB (Homo sapiens, UniProt Q01892 1-262)
# Summary of the method: as §1
# ETV5 = ETV5 (Homo sapiens, UniProt P41161 1-510)
# Summary of the method: as §1
# ELF4 = ELF4 (Homo sapiens, UniProt Q99607 1-663)
# Summary of the method: as §1
# ELK4 = molecular target: T4, ELK4 (Homo sapiens, UniProt P28324-2 1-405)
# T4 sequence: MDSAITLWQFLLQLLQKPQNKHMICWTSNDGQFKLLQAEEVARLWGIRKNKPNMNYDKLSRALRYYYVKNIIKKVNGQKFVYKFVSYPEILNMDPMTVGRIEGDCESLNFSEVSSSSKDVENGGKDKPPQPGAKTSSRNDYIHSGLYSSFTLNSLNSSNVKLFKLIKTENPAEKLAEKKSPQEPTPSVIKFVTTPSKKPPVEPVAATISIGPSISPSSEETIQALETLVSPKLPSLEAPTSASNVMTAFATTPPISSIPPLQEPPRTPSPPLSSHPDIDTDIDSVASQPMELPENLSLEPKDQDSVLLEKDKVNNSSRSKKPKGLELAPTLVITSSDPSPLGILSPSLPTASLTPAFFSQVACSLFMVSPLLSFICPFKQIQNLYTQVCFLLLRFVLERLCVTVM
# Summary of the method: as §1
# ELF3 = molecular target: T5, ELF3 (Homo sapiens, UniProt P78545 1-371)
# T5 sequence: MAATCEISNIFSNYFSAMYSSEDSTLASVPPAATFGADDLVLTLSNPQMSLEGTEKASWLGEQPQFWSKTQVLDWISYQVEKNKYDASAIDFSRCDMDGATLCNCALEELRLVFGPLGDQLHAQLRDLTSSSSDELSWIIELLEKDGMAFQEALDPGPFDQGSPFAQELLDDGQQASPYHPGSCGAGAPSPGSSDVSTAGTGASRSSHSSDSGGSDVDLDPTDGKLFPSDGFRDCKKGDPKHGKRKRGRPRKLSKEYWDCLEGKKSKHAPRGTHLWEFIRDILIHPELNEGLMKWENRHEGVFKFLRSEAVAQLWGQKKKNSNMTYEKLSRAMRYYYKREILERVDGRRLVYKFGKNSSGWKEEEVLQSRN
# Summary of the method: as §1
# ETV1 = ETV1 (Homo sapiens, UniProt P50549 1-477)
# Summary of the method: as §1
# ETV3L = molecular target: T6, ETV3L (Homo sapiens, UniProt Q6ZN32 1-361)
# T6 sequence: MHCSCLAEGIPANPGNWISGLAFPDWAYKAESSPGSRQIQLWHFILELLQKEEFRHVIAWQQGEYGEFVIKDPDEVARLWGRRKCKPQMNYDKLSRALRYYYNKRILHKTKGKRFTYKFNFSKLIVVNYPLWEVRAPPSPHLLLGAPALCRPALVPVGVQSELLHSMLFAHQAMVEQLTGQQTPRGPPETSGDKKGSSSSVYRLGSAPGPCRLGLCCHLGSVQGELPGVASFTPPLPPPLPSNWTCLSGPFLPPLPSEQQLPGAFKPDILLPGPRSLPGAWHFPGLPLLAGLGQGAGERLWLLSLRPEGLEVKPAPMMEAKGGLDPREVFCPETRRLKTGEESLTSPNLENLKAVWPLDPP
# Summary of the method: as §1
# ETS2 = molecular target: T7, ETS2 (Homo sapiens, UniProt P15036 1-469)
# T7 sequence: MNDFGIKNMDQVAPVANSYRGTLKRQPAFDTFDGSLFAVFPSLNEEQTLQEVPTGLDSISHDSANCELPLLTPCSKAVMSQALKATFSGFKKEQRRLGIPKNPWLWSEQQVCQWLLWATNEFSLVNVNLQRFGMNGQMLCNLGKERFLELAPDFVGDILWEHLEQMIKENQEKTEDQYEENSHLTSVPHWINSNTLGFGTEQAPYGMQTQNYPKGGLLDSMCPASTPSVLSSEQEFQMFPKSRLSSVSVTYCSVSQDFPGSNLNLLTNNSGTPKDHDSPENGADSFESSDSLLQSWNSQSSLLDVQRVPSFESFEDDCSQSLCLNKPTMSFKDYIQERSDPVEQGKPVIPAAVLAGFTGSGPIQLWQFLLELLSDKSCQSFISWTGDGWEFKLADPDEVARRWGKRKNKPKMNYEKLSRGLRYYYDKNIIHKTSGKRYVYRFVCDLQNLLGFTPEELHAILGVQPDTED
# Summary of the method: as §1
# SPDEF = molecular target: T8, SPDEF (Homo sapiens, UniProt O95238 1-335)
# T8 sequence: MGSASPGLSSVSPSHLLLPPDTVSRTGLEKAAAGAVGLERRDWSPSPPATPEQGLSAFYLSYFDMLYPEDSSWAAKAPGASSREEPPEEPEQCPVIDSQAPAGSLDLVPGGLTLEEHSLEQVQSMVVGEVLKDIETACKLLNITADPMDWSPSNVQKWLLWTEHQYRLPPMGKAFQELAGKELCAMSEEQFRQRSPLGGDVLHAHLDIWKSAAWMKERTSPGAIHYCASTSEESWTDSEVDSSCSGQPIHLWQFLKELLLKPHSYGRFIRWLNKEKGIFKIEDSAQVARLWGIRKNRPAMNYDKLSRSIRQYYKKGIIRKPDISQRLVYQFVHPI
# Summary of the method: as §1
# ETV7 = molecular target: T9, ETV7 (Homo sapiens, UniProt Q9Y603 1-341)
# T9 sequence: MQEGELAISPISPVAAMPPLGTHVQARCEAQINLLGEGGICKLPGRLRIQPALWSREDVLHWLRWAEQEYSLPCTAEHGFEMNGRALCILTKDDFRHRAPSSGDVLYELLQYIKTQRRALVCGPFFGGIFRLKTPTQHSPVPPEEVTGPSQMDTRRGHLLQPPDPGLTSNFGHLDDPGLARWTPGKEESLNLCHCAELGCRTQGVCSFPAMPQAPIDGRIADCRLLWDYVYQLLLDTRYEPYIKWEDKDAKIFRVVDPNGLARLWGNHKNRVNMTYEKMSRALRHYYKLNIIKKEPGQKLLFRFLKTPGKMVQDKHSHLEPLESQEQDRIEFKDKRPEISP
# Summary of the method: as §1
# ETV3 = molecular target: T10, ETV3 (Homo sapiens, UniProt P41162-2 1-143)
# T10 sequence: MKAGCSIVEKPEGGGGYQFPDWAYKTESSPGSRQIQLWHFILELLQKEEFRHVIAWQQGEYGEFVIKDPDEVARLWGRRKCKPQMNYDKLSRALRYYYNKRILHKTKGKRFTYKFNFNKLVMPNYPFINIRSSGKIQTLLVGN
# Summary of the method: as §1
# ETV6 = ETV6 (Homo sapiens, UniProt P41212 1-452)
# Summary of the method: as §1
# ELK3 = molecular target: T11, ELK3 (Homo sapiens, UniProt P41970 1-407)
# T11 sequence: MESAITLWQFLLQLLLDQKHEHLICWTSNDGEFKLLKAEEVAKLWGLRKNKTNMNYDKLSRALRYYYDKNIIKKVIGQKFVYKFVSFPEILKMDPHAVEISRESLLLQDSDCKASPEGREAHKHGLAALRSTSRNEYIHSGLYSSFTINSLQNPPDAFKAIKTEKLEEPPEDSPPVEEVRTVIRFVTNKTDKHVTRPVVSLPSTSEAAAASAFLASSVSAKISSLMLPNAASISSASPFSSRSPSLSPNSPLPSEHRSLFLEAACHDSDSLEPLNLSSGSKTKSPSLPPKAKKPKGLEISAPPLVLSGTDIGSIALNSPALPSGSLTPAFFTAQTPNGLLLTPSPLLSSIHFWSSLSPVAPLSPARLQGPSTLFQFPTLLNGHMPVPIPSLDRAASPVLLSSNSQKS
# Summary of the method: as §1
# ERF = molecular target: T12, ERF (Homo sapiens, UniProt P50548 1-548)
# T12 sequence: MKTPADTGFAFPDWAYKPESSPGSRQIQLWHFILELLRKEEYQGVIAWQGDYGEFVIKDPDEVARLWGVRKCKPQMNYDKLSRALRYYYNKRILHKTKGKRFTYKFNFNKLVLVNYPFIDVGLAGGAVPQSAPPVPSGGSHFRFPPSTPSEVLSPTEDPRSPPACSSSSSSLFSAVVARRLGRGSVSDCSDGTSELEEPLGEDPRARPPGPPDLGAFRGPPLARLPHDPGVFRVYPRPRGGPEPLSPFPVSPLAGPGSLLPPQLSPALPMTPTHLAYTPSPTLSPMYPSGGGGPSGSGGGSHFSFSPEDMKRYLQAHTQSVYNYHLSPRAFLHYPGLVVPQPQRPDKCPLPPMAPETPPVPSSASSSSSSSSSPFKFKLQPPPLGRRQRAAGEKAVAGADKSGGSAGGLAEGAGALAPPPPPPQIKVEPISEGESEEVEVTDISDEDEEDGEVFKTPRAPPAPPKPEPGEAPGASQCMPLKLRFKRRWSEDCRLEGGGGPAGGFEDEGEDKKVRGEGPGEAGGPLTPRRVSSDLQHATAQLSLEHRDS
# Summary of the method: as §1
# Chain of ELF4 (Q99607 whole entry): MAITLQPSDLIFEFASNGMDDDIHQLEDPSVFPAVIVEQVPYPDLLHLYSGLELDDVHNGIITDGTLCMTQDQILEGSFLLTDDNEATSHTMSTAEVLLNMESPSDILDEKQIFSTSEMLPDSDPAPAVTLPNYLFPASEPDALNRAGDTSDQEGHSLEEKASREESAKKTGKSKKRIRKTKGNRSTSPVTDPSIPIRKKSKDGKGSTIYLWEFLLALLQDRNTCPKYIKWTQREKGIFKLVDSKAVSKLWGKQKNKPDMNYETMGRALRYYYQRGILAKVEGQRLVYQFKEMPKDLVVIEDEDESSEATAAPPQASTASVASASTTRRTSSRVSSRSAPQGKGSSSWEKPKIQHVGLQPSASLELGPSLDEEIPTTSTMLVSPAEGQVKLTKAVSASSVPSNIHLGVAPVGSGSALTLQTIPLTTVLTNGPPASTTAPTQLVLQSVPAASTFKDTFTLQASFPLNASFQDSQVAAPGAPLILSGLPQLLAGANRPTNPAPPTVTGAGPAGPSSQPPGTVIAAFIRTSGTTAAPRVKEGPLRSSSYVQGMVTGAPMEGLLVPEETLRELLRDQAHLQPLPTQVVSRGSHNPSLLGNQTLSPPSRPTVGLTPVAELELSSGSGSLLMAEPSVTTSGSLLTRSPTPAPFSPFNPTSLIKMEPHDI
# Chain of ETV5 (P41161 whole entry): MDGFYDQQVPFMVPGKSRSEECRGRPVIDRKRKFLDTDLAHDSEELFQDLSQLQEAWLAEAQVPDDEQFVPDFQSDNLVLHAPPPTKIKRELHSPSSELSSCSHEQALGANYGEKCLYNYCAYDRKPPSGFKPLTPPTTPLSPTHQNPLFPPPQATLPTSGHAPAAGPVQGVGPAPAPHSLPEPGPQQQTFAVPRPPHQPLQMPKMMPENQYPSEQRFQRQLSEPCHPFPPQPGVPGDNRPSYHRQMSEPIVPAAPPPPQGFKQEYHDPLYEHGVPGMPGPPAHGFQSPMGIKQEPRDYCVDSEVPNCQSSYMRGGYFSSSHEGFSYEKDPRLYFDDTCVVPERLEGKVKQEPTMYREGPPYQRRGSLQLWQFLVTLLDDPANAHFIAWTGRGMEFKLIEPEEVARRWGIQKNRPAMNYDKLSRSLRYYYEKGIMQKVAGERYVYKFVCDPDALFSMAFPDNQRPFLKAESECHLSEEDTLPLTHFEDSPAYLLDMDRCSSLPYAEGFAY
# Chain of ETV1 (P50549 whole entry): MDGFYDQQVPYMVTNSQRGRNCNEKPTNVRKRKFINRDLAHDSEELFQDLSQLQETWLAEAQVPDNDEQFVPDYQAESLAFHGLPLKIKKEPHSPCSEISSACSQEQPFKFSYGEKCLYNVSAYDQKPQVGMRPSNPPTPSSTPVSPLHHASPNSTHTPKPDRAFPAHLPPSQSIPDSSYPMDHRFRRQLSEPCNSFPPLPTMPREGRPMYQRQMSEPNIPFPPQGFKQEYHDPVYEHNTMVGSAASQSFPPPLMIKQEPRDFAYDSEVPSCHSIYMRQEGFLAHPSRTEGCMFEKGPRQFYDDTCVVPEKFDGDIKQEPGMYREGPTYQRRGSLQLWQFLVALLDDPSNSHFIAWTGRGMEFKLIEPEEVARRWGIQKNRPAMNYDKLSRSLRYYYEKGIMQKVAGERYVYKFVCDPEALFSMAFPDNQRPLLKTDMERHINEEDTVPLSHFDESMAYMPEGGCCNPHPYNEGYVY
# Chain of SPIB (Q01892 whole entry): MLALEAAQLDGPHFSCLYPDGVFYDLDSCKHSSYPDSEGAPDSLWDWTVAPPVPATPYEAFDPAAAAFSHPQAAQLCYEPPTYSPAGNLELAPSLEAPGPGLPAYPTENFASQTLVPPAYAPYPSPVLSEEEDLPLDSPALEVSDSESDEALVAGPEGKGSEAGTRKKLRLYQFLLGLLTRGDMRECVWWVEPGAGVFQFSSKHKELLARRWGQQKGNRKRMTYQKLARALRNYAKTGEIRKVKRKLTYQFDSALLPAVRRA
# Chain of ELF1 (P32519 whole entry): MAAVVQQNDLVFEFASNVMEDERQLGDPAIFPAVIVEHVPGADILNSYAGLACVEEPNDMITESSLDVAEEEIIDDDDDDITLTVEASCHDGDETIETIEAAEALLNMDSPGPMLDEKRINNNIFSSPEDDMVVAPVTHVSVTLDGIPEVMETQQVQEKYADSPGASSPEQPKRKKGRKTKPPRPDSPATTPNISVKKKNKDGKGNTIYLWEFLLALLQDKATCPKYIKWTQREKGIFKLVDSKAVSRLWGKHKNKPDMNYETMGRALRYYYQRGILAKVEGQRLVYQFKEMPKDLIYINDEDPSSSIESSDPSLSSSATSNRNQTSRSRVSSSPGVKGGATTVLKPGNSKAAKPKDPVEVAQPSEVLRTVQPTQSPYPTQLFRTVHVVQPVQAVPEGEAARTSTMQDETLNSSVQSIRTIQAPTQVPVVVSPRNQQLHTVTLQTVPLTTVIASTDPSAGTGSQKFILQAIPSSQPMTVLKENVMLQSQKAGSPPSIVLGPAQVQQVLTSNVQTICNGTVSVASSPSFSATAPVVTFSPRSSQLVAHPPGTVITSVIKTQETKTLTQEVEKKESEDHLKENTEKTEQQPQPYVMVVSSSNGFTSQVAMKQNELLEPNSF
# Chain of ETV6 (P41212 whole entry): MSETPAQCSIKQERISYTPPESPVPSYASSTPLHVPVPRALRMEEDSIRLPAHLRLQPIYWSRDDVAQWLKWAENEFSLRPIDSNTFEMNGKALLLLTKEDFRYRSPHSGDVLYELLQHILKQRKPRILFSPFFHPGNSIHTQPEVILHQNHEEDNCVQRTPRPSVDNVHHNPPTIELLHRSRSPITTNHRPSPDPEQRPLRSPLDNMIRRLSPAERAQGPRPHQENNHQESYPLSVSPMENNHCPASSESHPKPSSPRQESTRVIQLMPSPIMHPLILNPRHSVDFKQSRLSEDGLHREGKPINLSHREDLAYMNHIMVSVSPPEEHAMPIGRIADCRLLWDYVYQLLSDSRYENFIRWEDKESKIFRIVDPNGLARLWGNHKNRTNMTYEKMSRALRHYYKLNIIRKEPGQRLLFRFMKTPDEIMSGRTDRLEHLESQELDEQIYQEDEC
Sequence,binding signal (ELK1),binding signal (GABPA),binding signal (ELF1),binding signal (EHF),binding signal (SPIB),binding signal (ETV5),binding signal (ELF4),binding signal (ELK4),binding signal (ELF3),binding signal (ETV1),binding signal (ETV3L),binding signal (ETS2),binding signal (SPDEF),binding signal (ETV7),binding signal (ETV3),binding signal (ETV6),binding signal (ELK3),binding signal (ERF)
ACACGG,"1.03 fold enrichment (6-mer frequency, TF over GST control)","1.05 fold enrichment (6-mer frequency, TF over GST control)","1.06 fold enrichment (6-mer frequency, TF over GST control)","1.05 fold enrichment (6-mer frequency, TF over GST control)","1.1 fold enrichment (6-mer frequency, TF over GST control)","1.04 fold enrichment (6-mer frequency, TF over GST control)","1.05 fold enrichment (6-mer frequency, TF over GST control)","1.07 fold enrichment (6-mer frequency, TF over GST control)","1.06 fold enrichment (6-mer frequency, TF over GST control)","1.1 fold enrichment (6-mer frequency, TF over GST control)","1.06 fold enrichment (6-mer frequency, TF over GST control)","1.08 fold enrichment (6-mer frequency, TF over GST control)","1.17 fold enrichment (6-mer frequency, TF over GST control)","1.03 fold enrichment (6-mer frequency, TF over GST control)","1.13 fold enrichment (6-mer frequency, TF over GST control)","1.06 fold enrichment (6-mer frequency, TF over GST control)",,
GTCTAT,"1.04 fold enrichment (6-mer frequency, TF over GST control)",,"1.08 fold enrichment (6-mer frequency, TF over GST control)","1.1 fold enrichment (6-mer frequency, TF over GST control)","1.01 fold enrichment (6-mer frequency, TF over GST control)","1.07 fold enrichment (6-mer frequency, TF over GST control)","1.11 fold enrichment (6-mer frequency, TF over GST control)","1 fold enrichment (6-mer frequency, TF over GST control)","1.12 fold enrichment (6-mer frequency, TF over GST control)","1.04 fold enrichment (6-mer frequency, TF over GST control)","1.05 fold enrichment (6-mer frequency, TF over GST control)","1.01 fold enrichment (6-mer frequency, TF over GST control)","1.08 fold enrichment (6-mer frequency, TF over GST control)","1.07 fold enrichment (6-mer frequency, TF over GST control)",,"1.03 fold enrichment (6-mer frequency, TF over GST control)","1.04 fold enrichment (6-mer frequency, TF over GST control)","1.14 fold enrichment (6-mer frequency, TF over GST control)"
